# From PubChem BioAssay
# FLuc inh – inhibitors of firefly (Photinus pyralis) luciferase | AID 1347043 | 2.5% of 76,000 active | Potency, µM (titrated, usually from 115 µM), most hits filed as inhibitors | purified P. pyralis luciferase, luminescence, biochemical | P08659; also: nearly all actives have a fitted effect of over 65% in size
# Target sequence (P08659 whole entry, looked up): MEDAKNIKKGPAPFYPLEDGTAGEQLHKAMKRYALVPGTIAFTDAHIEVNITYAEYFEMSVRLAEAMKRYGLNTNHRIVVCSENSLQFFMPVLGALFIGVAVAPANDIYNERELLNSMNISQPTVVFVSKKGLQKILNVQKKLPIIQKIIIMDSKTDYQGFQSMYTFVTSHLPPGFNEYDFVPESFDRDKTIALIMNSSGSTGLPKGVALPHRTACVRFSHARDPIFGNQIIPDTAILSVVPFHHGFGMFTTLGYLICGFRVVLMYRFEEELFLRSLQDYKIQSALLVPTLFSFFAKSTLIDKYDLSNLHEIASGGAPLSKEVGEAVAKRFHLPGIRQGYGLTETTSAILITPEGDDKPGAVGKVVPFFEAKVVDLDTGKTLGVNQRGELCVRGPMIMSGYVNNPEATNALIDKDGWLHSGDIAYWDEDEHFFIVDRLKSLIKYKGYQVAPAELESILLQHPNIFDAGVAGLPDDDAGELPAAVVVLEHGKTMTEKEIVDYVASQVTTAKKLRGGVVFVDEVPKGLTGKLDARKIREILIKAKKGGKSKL
#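 Inhibitors were tested against purified firefly luciferase in a biochemical, low-substrate format (both substrates at 10uM) and luminescence measured with a CCD imager.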
# GPT2 inhibitor – inhibitors of human GPT2 alanine aminotransferase | Recombinant GPT2, coupled pyruvate oxidase/HRP Amplex Red fluorescence | Q8TD30 | 0.25% of 100,000 active | Potency, µM (top dose mostly 57.7 µM), inactives show at the top dose activity change, negative = inhibition, actives largely listed as inhibitors; also: nearly all actives have a fitted effect of over 60% in size
#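 Inhibition is scored from Amplex Red fluorescence generated when pyruvate oxidase and HRP act on pyruvate released by GPT2. Reactions contain 10ng/uL enzyme, 250uM a-KG and 2mM L-alanine and run 30 min at room temperature.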
# HEK293 tox – kills HEK 293 cells; HEK 293 viability, ATP luminescence (CellTiter-Glo), 48-72 h; Potency, µM (titrated, usually from 115 µM), without a hit: at the top dose activity change, negative = cytotoxicity, actives largely listed as inhibitors; 6.6% of 94,000 active; AID 1345083; also: nearly all actives have a fitted effect of over 60% in size
#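 HEK 293 cells seeded at 250 cells/well were exposed to compound for 48 or 72 hr at 37 degree Celsius. Viability taken as ATP content by CellTiter-Glo luminescence.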
# NIH3T3 tox – NIH 3T3 cell cytotoxicity. NIH 3T3 viability, CellTiter-Glo ATP luminescence, 48-72 h. Potency, µM (top dose mostly 96.7 µM), for inactives: at the top dose activity change, negative = cytotoxicity, hits mostly inhibitors. 4.3% of 94,000 active. AID 1345082; also: nearly all actives have a fitted effect of over 55% in size
#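 ATP-dependent luminescence (CellTiter-Glo) served as the viability signal for NIH 3T3 cells treated with compound for 48 or 72 hr at 37 °C.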
# NPR1 antag – antagonists of human natriuretic peptide receptor Npr1; P16066; HEK293 hNpr1 GloSensor cGMP, ANP-stimulated luminescence; Potency, µM (doses to about 46.3 µM), for the others: at the highest dose activity change, negative = inhibition, actives largely listed as inhibitors; 1.6% of 76,000 active; AID 1347048; calls by dose curve; also: nearly all actives have a fitted effect of over 60% in size
#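 HEK293 cells stably expressing human Npr1 and cGMP GloSensor pGS-40F, loaded 2 h with 2% GloSensor reagent, given compound 30 min at room temperature. Luminescence read before and 20 min after 0.1 nM hNppA.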
# * hit, by the source's call; i = inactive; ? = inconclusive; . = no result shown; ! = repeats disagree; [ ] = remark or other dose. This is a sample that favours compounds with a hit; in the whole collection about 10% have one here. Unless noted, calls follow the shape of the dose curve; as a rule, active = well fitted curve in the direction sought with a large enough effect; inconclusive = small, poorly fitted or top-dose-only effect, or another doubt; inactive = no such curve, though single readings can be large; an effect the other way counts as inactive or inconclusive. % is scaled to controls: 0 for no effect and ±100 for the full control effect; potency is read from the fitted curve at half-maximal effect.
SMILES,FLuc inh,GPT2 inhibitor,HEK293 tox,NIH3T3 tox,NPR1 antag
COc1ccc(-c2cnc([C@@H]3COCCN3Cc3csnn3)[nH]2)cc1,i,i,4%[172 µM],-4%[138 µM],-1%[70.6 µM]
O=C(NCc1ccnc2[nH]ccc12)c1ccc2ccccc2n1,?,3%[88.5 µM],89µM*,?,?
O=C(NC[C@H]1O[C@H](Cc2cc(-c3ccc(F)cc3)on2)CC[C@@H]1O)c1ccccc1F,22µM*,-2%[88.5 µM],-30%[172 µM],-26%[138 µM],?
CN1C[C@@H](NC(=O)c2ccccn2)C[C@H]1c1nc(-c2ccc3ccccc3c2)no1,32µM*,5%[88.5 µM],?,?,-3%[70.6 µM]
Cc1cccc(-c2cccc(CN3CCCC(C(=O)NCC4CC4)C3)c2)c1 (stereo not drawn),.,4%,?,?,.
COc1ccc([C@@H]2N[C@H](C(=O)O)Cc3c2[nH]c2ccccc32)cc1CN1CCN(c2ccccc2F)CC1,.,i,.,.,.
CN1CCN(C)c2cnc(-c3cnn(Cc4ccccc4)c3)cc2C1,i,i,?,-24%[138 µM],-3%[70.6 µM]
O=C(c1cccs1)N1CCc2[nH]nc(-c3cccc(F)c3)c2C1,i,-4%,28µM*,?,-13%
COc1ccccc1Nc1ccnc(N2CCC(NC(=O)Cc3ccc(F)cc3)CC2)n1,.,-16%,45µM*,?,.
O=C([C@H]1O[C@H](CCN2CCOCC2)CC[C@@H]1O)N1CCN(c2ccccc2)CC1,i,-1%[88.5 µM],-15%[172 µM],-18%[138 µM],0%[70.6 µM]
CC[C@H]1CN(C(=O)c2ccnc(Cl)c2)CC[C@H]1CC(=O)NCc1cccc2ccccc12,i,i,-7%,-23%,5%
CC(C)c1noc(-c2cn(C3CCN(C(=O)c4ccccc4F)CC3)nn2)n1,i,i,-28%,-12%,3%
CC1=C[C@@H](CNC(=O)C2CC2)[C@H](C(C)C)C[C@H]1Cc1nnc(-c2cncn2C)o1,i,3%[88.5 µM],?,?,5%[70.6 µM]
COc1ccccc1CC(=O)N1CCCc2ncc(C(=O)Nc3ccccc3)cc21,?,-5%[88.5 µM],?,-23%[138 µM],?
CN(C)c1cccc(C(=O)N2CCN(c3cc(-c4ccc(Cl)cc4)[nH]n3)CC2)c1,28µM*,i,?,?,-24%
N#Cc1ccc(C(=O)N2C[C@@H]3C[C@H](C2)c2c(/C=C/c4ccc(Cl)cc4)ccc(=O)n2C3)cc1,i,-1%,1%,i,-2%
Cc1ccc(NC(=O)N2CCC(CCNC(=O)Cc3cccc(F)c3)CC2)cc1F,i,i,-10%,-19%,3%
Cn1cc(CN2C[C@@H]3C[C@H]2C(=O)N(CC2CC2)c2ccccc2O3)c2ccccc21,i,?,?,100µM*,-9%[70.6 µM]
CCCc1ccc2oc(C(=O)N(C)Cc3snnc3C)c(C)c2c1,?,i[11.5 µM],40µM*,?,1%
CC1(C(=O)NCC2CC2)CCc2cnc(NCc3ccccc3)nc21 (stereo not drawn),i,-6%[88.5 µM],40µM*,?,-4%[70.6 µM]
Cc1nn(-c2ccc(C(C)C)cc2)c(C)c1[C@@H]1C=C[C@@H](NC(=S)NC2CCCCC2)C1,10µM*,3%,?,?,-14%
O=c1cc(-c2cccnc2)oc2c(NCc3ccc(F)cc3)nccc12,i,3%[88.5 µM],-58%[172 µM],50µM*,-5%[70.6 µM]
COCCNc1nc(-c2c(C)noc2C)cc2cc(CO)oc12,i,1%[88.5 µM],-15%[172 µM],?,4%[70.6 µM]
NCc1ccc(-c2cccc(O)c2)cc1,.,4%[88.5 µM],89µM*,89µM*,.
O=C(NC1CCN(c2nccc(Nc3ccccc3Cl)n2)CC1)C1CCCC1,.,-3%,?,28µM*,.
SMILES,FLuc inh,GPT2 inhibitor,HEK293 tox,NIH3T3 tox,NPR1 antag
Cn1ccc2c(C(=O)NCCC(N)=O)nc(-c3ccccc3)cc21,i,i,-3%[172 µM],100µM*,2%[70.6 µM]
COc1nc2c(cc1CNC(=O)C1(C)CC1)C(=O)N(CCc1ccccn1)C2,i,i,i,i,4%
COc1ccc(-n2nc3n(c2=O)CCN(C(=O)c2ccc(C(F)(F)F)cc2)C3)cc1,.,i,-2%,32µM*,.
COc1ccc(C(=O)Nc2ccc([C@H]3OCC(=O)N(C(C)C)[C@@H]3CO)cc2)cc1,25µM*,1%[88.5 µM],?,?,-8%[70.6 µM]
CCN(CC)Cc1cnc2c(C(=O)NCCc3ncc[nH]3)cnn2c1,i,i,-10%,-18%,7%
COc1cc(-c2nc(-c3c(C)noc3C)cc3c2cc(C)n3CCN(C)C)ccn1,i,-2%[88.5 µM],71µM*,?,3%[70.6 µM]
Cc1cc(Cn2cc3c4c(cccc42)[C@H](CC(C)C)N[C@H](C(=O)NCc2ccc(C)o2)C3)no1,i,?,32µM*,?,-2%
COc1ccc(Nc2ccnc(N3CCN(C(=O)Cc4ccc(F)cc4)CC3)n2)cc1,.,i,11µM*,25µM*,.
O=C(O)c1cnc(NCc2ccccn2)nc1-c1ccncc1,i,i,-6%,-2%,2%
O=C(Nc1ccc2c(N3CCCC3)ncnc2c1)c1ccc(Br)cc1,?,i,?,?,-26%
NC(=O)c1cccc2[nH]c([C@H]3CCN(Cc4cccc(Cl)c4)C3)nc12,i,i,56µM*,?,?
CN(Cc1ccccc1)C(=O)c1ccnc(-c2nnc3ccc(Nc4ccccc4)nn23)c1,i,-11%[88.5 µM],20µM*,?,?
COc1cccc(-c2cn3cc(C(=O)NCc4ccccc4)nc3s2)c1,.,i,?,?,.
CN(c1ccc(Cl)c(Cl)c1)C1CNC1,.,2%[88.5 µM],112µM*,100µM*,.
CCC1Oc2ccc(NC(=O)Nc3cccc(OC)c3)cc2CN(Cc2ccc3c(c2)OCO3)C1=O (stereo not drawn),i,i,32µM*,?,1%
CN(Cc1cn(-c2ccccc2)nn1)Cc1noc(C2CCC2)n1,i,-7%,?,-19%,6%
COc1ccc(-c2n[nH]c3c2CC(=O)N(CC2CCOCC2)C3)cc1F,i,-3%[88.5 µM],?,?,-1%[70.6 µM]
COCC(=O)N1CCC2(C1)C(=O)N(CCc1ccccc1)c1ccccc12 (stereo not drawn),i,-12%,-23%,-17%,1%
C[S+](=O)([O-])CCn1ncc2cc(OCc3cccc(-c4ccoc4)c3)ccc21,?,-14%[88.5 µM],71µM*,?,?
CNC(=O)[C@@H]1C[C@@H](n2cc(CNC(=O)Nc3ccc(Cl)cc3C)nn2)CN1,i,i,35µM*,i,1%
O=C(NCc1cccc(F)c1)C1CCCCN1Cc1ccc(-c2cccs2)cc1 (stereo not drawn),.,-4%,20µM*,28µM*,.
COc1ccc(NC(=O)c2ccc(-c3ncc4cnc(C5=CCOCC5)cn34)cc2)cn1,i,i,?,32µM*,-16%[70.6 µM]
COc1ccc(CN2Cc3[nH]nc(-c4ccc(CO)cc4)c3CC2=O)cc1,i,0%[88.5 µM],-11%[172 µM],?,1%[70.6 µM]
